Assay outcomes (PubChem BioAssay)
Hits are enriched below; roughly 3.8% of the tested compounds scored in any of these assays.
ATXN viability: Viability Counterscreen for Primary qHTS for Inhibitors of ATXN expression; S2 cells (HEK-293 line with an ATXN2-luciferase reporter) viability, CellTiter-Fluor protease fluorescence, 24 h; Potency, µM (top dose mostly 56.7 µM), most hits filed as cytotoxic; actives 0.49% (n = 400,000); note: nearly all actives have a fitted effect of over 40% in size
TGFb inhibitor: qHTS for Inhibitors of TGF-b; HepG2 CAGA-GFP TGF-b/SMAD3 reporter, GFP fluorescence, 18 h; TGF-beta stimulated, 500 pg/mL final; Potency, µM (top dose mostly 46.1 µM), without a hit: top-dose activity, negative = inhibition, hits mostly inhibitors; actives 1.2% (n = 410,000); AID 588855, 2011; note: % is set by controls: 0 for no effect and ±100 for the full control effect; nearly all actives have a fitted effect of over 65% in size
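Smad-responsive CAGA-GFP expression was quantified in HEPG2 cells exposed to compounds and 500 pg/mL final TGF-beta for 18 h at 37 degrees C; unstimulated wells defined full inhibition.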
ATXN2 expr inh: Primary qHTS for Inhibitors of ATXN expression; HEK-293 ATXN2-luciferase reporter, luminescence, 24 h; Potency, µM (titrated, usually from 57 µM), inactives show top-dose activity change, negative = inhibition, usual class: inhibitors; actives 0.72% (n = 360,000); AID 1745845, 2022; note: % is set by controls: 0 for no effect and ±100 for the full control effect; nearly all actives have a fitted effect of over 55% in size
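ATXN2-luciferase reporter cells (luciferase flanked by upstream and downstream ATXN2 gene portions) were treated 24 h at 37 °C with compounds at up to 57 uM. SteadyGlo luminescence gave expression; GF-AFC fluorescence gave viability.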
HT1080-NT tox: qHTS for induction of synthetic lethality in tumor cells producing 2HG: qHTS for the HT-1080-NT fibrosarcoma cell line; Potency, µM (highest dose often 46.1 µM), for inactives: top-dose activity, negative = less viability, most hits filed as cytotoxic; HT-1080-NT fibrosarcoma viability, CellTiter-Glo ATP luminescence, 48 h; actives 1.6% (n = 360,000);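 note: NT is the 2HG producing partner of a matched IDH1 knockdown line; 0% = DMSO-treated cells and -100% = media-only wells without cells; nearly all actives have a fitted effect of over 55% in size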
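A 48-hour cytotoxicity screen used HT-1080-NT cells plated 2 hours before compound delivery. ATP-based CellTiter-Glo luminescence measured viability, normalized to DMSO and no-cell controls.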
HT1080 IDH1KD tx: qHTS for induction of synthetic lethality in tumor cells producing 2HG: qHTS for the HT-1080-IDH1KD cell line; Potency, µM (top dose mostly 46.1 µM), for inactives: at the highest dose activity, negative = toxicity, most hits filed as cytotoxic; actives 2% (n = 360,000); HT-1080 IDH1 knockdown viability, ATP luminescence, 48 h;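 note: 0% = DMSO wells and -100% = cell-free medium wells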
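HT-1080-IDH1KD cells (IDH1 knocked down), 750/well in RPMI with 5% FBS, treated with compound 48 h at 37 degrees C. Viability by CellTiter-Glo luminescence, normalised to DMSO and no-cell wells; concentration-response curves classed.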
HepG2 viability: qHTS for Inhibitors of TGF-b: Cytotox Counterscreen | HepG2 CAGA-GFP viability, ATP luminescence, 18 h | Potency, µM (titrated, usually from 46.1 µM), without a hit: at the highest dose activity change, negative = cytotoxicity, actives largely listed as cytotoxic | actives 0.76% (n = 410,000)
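CellTiter-Glo luminescence gave cytotoxicity after 18 hours at 37 degrees C. The cells were HepG2 CAGA-GFP in 1% FBS DMEM, stimulated with 500 pg/mL TGF-beta after compound addition. %Activity was normalised to no-cell wells (complete cell-killing) and DMSO (no toxicity), and curves were fitted and classified.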
Numbers without * were called inactive; i = inactive; u = inconclusive; x = no result given; [ ] = remark or other dose. Calls come from the whole dose curve; as a rule, active = well fitted curve in the direction sought with a large enough effect; inconclusive = small, poorly fitted or top-dose-only effect, or another doubt; inactive = no such curve, though single readings can be large; an effect the other way counts as inactive or inconclusive. Potency is the fitted concentration of half-maximal effect.

SMILES	ATXN viability	TGFb inhibitor	ATXN2 expr inh	HT1080-NT tox	HT1080 IDH1KD tx	HepG2 viability
CC(C)(C)c1ccc(C(=O)Nc2ccc(C(=O)NCc3cccnc3)cc2)cc1	i	5.7%	-21.6%	1.64µM*	1.03µM*	-0.9%
Cc1nn(Cc2ccc(Cl)cc2Cl)c(C)c1NC(=O)c1sc2ccccc2c1Cl	u	-3.4%	-33.5%	10.9%	9.7%	-0.8%
O=C(c1ccco1)N(Cc1cc2ccccc2[nH]c1=O)C1CCCCC1	i	u	8.6%	-5.1%	-9.8%	-12.5%
COc1cccc(N2CCN(c3ncnc4c3[nH]c3ccc(F)cc34)CC2C)c1 (stereo not drawn)	10µM*	u	3.55µM*	6.51µM*	7.31µM*	-69.9%
CCN(CC)c1ccc2c(c1)OC(N)=C(C#N)C2c1cccnc1 (stereo not drawn)	i	18.8%	-5.6%	u	0.231µM*	-37.8%
CCC(=O)N1CCN(c2ccc(NC(=O)c3ccc([N+](=O)[O-])o3)cc2)CC1	i	u	23.4%	6.51µM*	5.17µM*	-44.9%
CCCc1nc2cccnc2n1C1CCN(C(=O)CC2NC(=O)c3ccccc32)CC1 (stereo not drawn)	i	x	x	x	x	x
CC(=O)Nc1ccc2c(c1)Cc1cc(N3C(=O)C=CC3=O)ccc1-2	u	15.8µM*	u	-12.3%	u	-71.7%
CCOc1ccccc1NC(=O)N(C)CCc1c(C)nn(CC)c1C	i	5.8%	8.4%	x	x	1.6%
COc1ccc(C(CCNC(C)c2ccccc2)C(C)C)cc1 (stereo not drawn)	i	u	-24.9%	u	u	-94.0%
Cc1ccc(C)c(N2CCN(C(=O)c3cc4c(=O)n(Cc5ccccc5)ccc4nc3C)CC2)c1	u	10µM*	u	x	x	-33.5%
CCN(CC)S(=O)(=O)c1cc(NC(=O)CNc2cccc(S(=O)(=O)N3CCCC3)c2)ccc1C	u	u	-30.4%	4.61µM*	-21.1%	-11.4%
Cc1cccn2c3c(c(=O)nc12)C(c1ccc(F)cc1)CC(=O)N3 (stereo not drawn)	i	11.5%	3.2%	x	x	-4.7%
COc1ccccc1-c1cn[nH]c1-c1ccc(OCc2ccccc2F)cc1O	u	u	u	u	u	22.4µM*
CCCC(=O)NC(c1ccccc1OC)c1ccc2cccnc2c1O (stereo not drawn)	i	-15.4%	u	u	u	-21.1%
CCc1cc(=S)n2c([nH]c3ccccc32)c1C#N	x	7.94µM*	u	u	u	-41.1%
Cc1nn(C)c(C)c1CN(C)S(=O)(=O)c1ccc2ccccc2c1	i	-23.4%	-19.0%	-13.2%	2µM*	-38.6%
O=C(Nc1ccc(NC(=O)c2ccco2)nc1)c1ccco1	i	-6.0%	x	-25.5%	-11.8%	-30.8%
CCOC(=O)C1=C(N)Oc2cc(O)ccc2C1c1cccc([N+](=O)[O-])c1 (stereo not drawn)	i	-24.1%	-18.3%[11.3 µM]	7.31µM*	5.8µM*	5.4%
COc1ccc(/C=C2\C=Cc3ccccc32)cc1OC	x	-17.2%	x	x	x	-17.1%
CCCCCCNC(=O)CC(c1ccccc1)c1cc(Br)ccc1O (stereo not drawn)	i	12.6µM*	u	u	u	12.6µM*
Cc1nc(C)c(-c2csc(Nc3ccc(N)cc3)n2)s1	i	-10.5%	x	-20.3%	-6.2%	-20.9%
CC1CCCC(NC(=O)CSc2ccc(F)cc2)C1C (stereo not drawn)	u	-0.3%	x	-7.2%	-7.7%	-1.5%
NS(=O)(=O)c1ccc(S(=O)(=O)N2CCN(c3nc(-c4cccs4)nc4ccccc34)CC2)cc1	x	-26.8%	x	x	x	0.2%
COc1ccc(Nc2nnc(-c3ccc(C)c(S(=O)(=O)NCc4nc5ccccc5[nH]4)c3)c3ccccc23)cc1	u	7.94µM*	u	x	x	35.2%
